# CYP2C19 inh: human CYP2C19 inhibition; CYP2C19 Supersomes, luciferin-H EGE luminescence, 30 min; actives 21% (n = 96,000); P33261; inhibition, % at 5 µM;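 active = CYP2C19 inhibition above a set limit at 5 µM in the primary screen, cut at about 50% in these data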;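 also: plate controls were negative control wells for no effect and 2.5 mM tranylcypromine positive control for full effect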
# CYP2C19 activ: increases human CYP2C19 enzyme activity; P33261; recombinant CYP2C19, luciferin-H EGE luminescence; stronger effect = higher value; 0 = fully inhibited enzyme, 1 = untreated enzyme; activation factor at 5 µM; 96,000 tested, under 10 active; AID 1025;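 active = activation factor of at least 2 at 5 µM in the primary screen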;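 also: 0 = wells with 2.5 mM tranylcypromine and 1 = vehicle-only wells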
# sEH inh: blocks human soluble epoxide hydrolase activity; AID 707; actives 0.34% (n = 91,000); recombinant human sEH enzymatic activity assay; inhibition, % at 2 µM; in the data active = inhibition above about 80%
# Target sequence (P34913 whole entry, looked up): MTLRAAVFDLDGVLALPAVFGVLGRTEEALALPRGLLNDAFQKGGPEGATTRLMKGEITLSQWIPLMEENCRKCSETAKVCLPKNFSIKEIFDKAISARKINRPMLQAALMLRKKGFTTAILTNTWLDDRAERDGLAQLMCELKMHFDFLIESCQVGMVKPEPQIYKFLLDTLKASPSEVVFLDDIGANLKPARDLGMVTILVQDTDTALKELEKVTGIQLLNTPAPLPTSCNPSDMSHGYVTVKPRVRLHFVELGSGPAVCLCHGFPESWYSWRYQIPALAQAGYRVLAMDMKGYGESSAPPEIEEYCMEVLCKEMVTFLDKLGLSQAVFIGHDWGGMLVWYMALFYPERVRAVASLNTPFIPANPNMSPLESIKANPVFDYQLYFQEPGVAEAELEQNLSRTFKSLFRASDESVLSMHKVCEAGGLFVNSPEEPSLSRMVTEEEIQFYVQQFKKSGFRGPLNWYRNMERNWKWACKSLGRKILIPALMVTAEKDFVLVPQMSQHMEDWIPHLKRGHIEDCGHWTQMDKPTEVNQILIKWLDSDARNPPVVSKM
# CYP2C9 activ: increases human cytochrome P450 2C9 activity. P11712. recombinant CYP2C9, luciferin-H conversion, luminescence; stronger effect = higher value; factor 1 = untreated enzyme, 0 = blocked. activation factor at 5 µM. actives 1.4% (n = 96,000). AID 1024;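 active = activation factor of 2 or more for CYP2C9 at a 5 µM dose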;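 also: 0 = sulfaphenazole-blocked wells and 1 = vehicle-only wells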
# CYP2C9 inhib: blocks human cytochrome P450 2C9 | P11712 | CYP2C9 Supersomes, luciferin-H conversion, luminescence | inhibition, % at 5 µM | actives 20% (n = 96,000) | AID 777;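 active = blocking of liver enzyme CYP2C9 beyond about 50% at 5 µM, limit read from the data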
# sEH act: soluble epoxide hydrolase (human) activation; activation, % at 2 µM; actives 0.04% (n = 91,000); P34913; AID 717; purified human sEH enzymatic activity, activator screen; in the data active = activation above about 37%
# Starred values were filed as active, the others as inactive; nt = no result shown. An excerpt weighted towards active compounds, which were near 27% of everything screened.
SMILES,CYP2C19 inh,CYP2C19 activ,sEH inh,CYP2C9 activ,CYP2C9 inhib,sEH act
O=C1CN(C(=O)COC(=O)CCSc2ccccc2Cl)c2ccccc2N1,21.6,0.8,-8.8,1.3,-29.6,7.0
O=C(CC1CCCCC1)OCn1nnc2ccccc2c1=O,69.3*,0.3,-8.0,0.6,37.8,8.3
O=C(CSc1nnc(-c2ccc(Cl)cc2)n1Cc1ccco1)c1cccs1,7.2,0.9,-2.8,0.5,54.7*,2.5
O=C(c1ccc(Br)o1)N1CCN=C1SCc1cccc(F)c1,90.9*,0.1,-11.7,0.4,59.2*,9.9
Cc1ccnc(Nc2nc(-c3c(C)nc4sccn34)cs2)c1,26.2,0.7,9.1,0.8,25.0,-10.0
CC(C(=O)Nc1sc2c(c1C(=O)NCc1ccco1)CCCC2)N1C(=O)c2ccccc2C1=O (centres undefined),-6.4,1.1,10.0,0.9,8.0,-9.2
COc1ccc(NC(=O)CN(c2cc(C)cc(C)c2)S(=O)(=O)c2c(C)noc2C)cc1OC,13.9,0.9,nt,0.5,50.5*,nt
COCc1nc2ccccc2n1Cc1ccc(Br)cc1,99.5*,0,-11.1,0.1,89.7*,5.2
CCCCCn1c(SCC#N)nc2cc(C(=O)NCC3CCCO3)ccc2c1=O (centres undefined),36.8,0.6,2.6,0.6,39.2,-2.3
CCN(CC)S(=O)(=O)c1ccc(OC(C)C)nc1,79.2*,0.2,2.2,0.8,23.7,-2.9
Cn1cc(Cl)c(-c2nc3ccccc3[nH]2)n1,62.3*,0.4,11.5,0.7,31.6,-12.3
Cc1cccc(NC(=O)CSc2nnc(-c3ccncc3)n2C)c1,79.9*,0.2,-9.4,0.5,52.1*,7.8
CCSc1nnc([C@H](C)NC(=O)OC(C)(C)C)o1,42.4,0.6,4.0,0.9,14.2,-2.4
O=C(CN1C(=O)CSC1=O)Nc1ccc2c(c1)OCCO2,-5.7,1.1,14.4,1,2.1,-14.3
Cc1ccc(Oc2ccc(NC(=O)CCC(=O)OCC(=O)c3cccs3)cc2)cc1C,7.0,0.9,-3.3,1,-1.3,6.8
Cc1nn(C(C)(C)C)c(OC(=O)c2ccco2)c1Sc1ccccc1,6.3,0.9,11.5,0.4,61.4*,-9.0
Cc1nn(Cc2ccc(Cl)cc2Cl)c(Cl)c1/C=C/C(=O)OCC(=O)NCC(F)(F)F,22.3,0.8,17.7,0.6,42.0,-18.0
CC(=O)C1=C(c2ccccc2)NC(=O)NC1c1ccccc1OCC(=O)NCc1ccccc1 (centres undefined),89.8*,0.1,-1.9,0.1,94.7*,1.3
Cc1ccc(S(=O)(=O)N2CCC(C(=O)NCCCN3CCCCCC3)CC2)cc1,7.1,0.9,10.2,0.9,9.2,-9.7
Cc1cccc(N2CCN(C(=O)c3ccc(NS(=O)(=O)c4c(C)noc4C)cc3)CC2)c1C,7.1,0.9,7.9,0,95.9*,-7.9
O=C(CSc1nnc(-c2ccncc2)n1Cc1ccco1)c1ccc(Cl)cc1,95.0*,0.1,1.3,0.1,91.8*,-1.1
CN1CCN(Cc2cc(=O)oc3cc4c(cc23)CCC4)CC1,63.1*,0.4,-2.7,0.4,63.6*,4.5
O=C(Nc1cnn(Cc2ccccc2)c1)NC12CC3CC(CC(C3)C1)C2,0.3,1,92.1*,1,3.4,-92.1
Cc1ccc(-n2c(Cc3cccn3C)nnc2SCC(=O)Nc2cc(C)on2)cc1,2.5,1,nt,0.9,5.1,nt
Cc1ccc(N(C(C)C(=O)Nc2ccc3c(c2)OCO3)S(C)(=O)=O)cc1 (centres undefined),66.8*,0.3,-3.7,0.6,43.0,5.2
SMILES,CYP2C19 inh,CYP2C19 activ,sEH inh,CYP2C9 activ,CYP2C9 inhib,sEH act
CCCN(Cc1cc2ccc(C)cc2[nH]c1=O)S(=O)(=O)c1ccccc1,36.5,0.6,-7.0,0,97.4*,5.0
COc1ccc[nH]c1=O,81.0*,0.2,-7.0,0.7,32.7,8.4
Cc1ccc(NC(=O)/C(=C\C=C\c2ccccc2)NC(=O)c2ccccc2)cc1,46.5,0.5,-4.3,0.3,67.7*,2.2
CN(C)CCC(=O)c1ccc2c(c1)OCO2,9.2,0.9,-10.6,1,2.1,9.2
COc1cc(S(=O)(=O)N(Cc2ccc(C)cc2)Cc2ccco2)ccc1-n1cnnn1,63.6*,0.4,-7.1,0.5,53.1*,1.2
CC(C)C(OC(=O)c1ccco1)C(=O)NCc1cccs1 (centres undefined),68.8*,0.3,-9.9,0.6,35.4,8.8
O=c1c2ccccc2nc(SCc2nnc(-c3ccccc3)o2)n1-c1ccccc1,35.1,0.6,nt,0,95.4*,nt
Cn1cnnc1-c1cccc(NS(=O)(=O)c2ccc(N3CCCC3=O)cc2)c1,nt,nt,-0.6,nt,nt,-2.8
CCC(=O)NC(c1cccc([N+](=O)[O-])c1)c1c(OC(C)=O)ccc2ccccc12 (centres undefined),nt,nt,-13.7,nt,nt,20.1
COc1c2ccoc2nc2c(OC)cccc12,6.0,0.9,-17.9,1.1,-5.2,11.4
CCc1nc2c(sc3nc(N4CCOCC4)c4c(c32)CC(C)(C)OC4)c(=O)o1,-1.4,1,nt,0.4,60.9*,nt
Cc1noc(C)c1S(=O)(=O)N1CCC(C(=O)Nc2ccc(OC(F)(F)F)cc2)CC1,-16.1,1.2,45.8,1.1,-7.7,-45.0
Cc1ccc(C2=N/C(=C/c3cccs3)C(=O)N2Nc2ccccc2)cc1,-3.1,1,-6.0,0.9,12.4,6.3
Cc1ccc2[nH]c(=O)c(CN(Cc3nnnn3Cc3ccccc3)C3CCCC3)cc2c1,38.3,0.6,5.6,0.5,48.6,-7.4
CCN1C(=O)c2cccc3c(NC(=O)c4ccc(OC)c(OC)c4)ccc1c23,55.8*,0.4,6.3,0.3,66.1*,-4.7
COc1ccccc1NC(=O)COC(=O)[C@@H]1CCCN1C(=O)c1cccs1,59.1*,0.4,-22.5,0.9,7.7,21.5
O=C1CCCN1c1cccc(Br)c1,nt,nt,-2.3,nt,nt,7.5
Cc1nc(C(=O)Nc2ccc(Cl)cc2Cl)nn1-c1cc(OC(C)C)c(Cl)cc1Cl,4.0,1,-13.3,0.4,58.2*,16.6
CCOc1ccc(NC(=O)Nc2ccc3c(c2)nnn3C)cc1,-24.1,1.2,nt,1.2,-23.4,nt
COC(=O)C1=C(C)NC2=C(C(=O)CC(C)(C)C2)C1c1ccsc1 (centres undefined),nt,nt,7.9,nt,nt,-4.4
Clc1ccc(-n2ncc3c(NCCN4CCOCC4)ncnc32)cc1,12.6,0.9,0.4,1,2.2,3.1
CCN(CC)C(=O)c1sc2nc(-c3ccncc3)[nH]c(=O)c2c1C,62.8*,0.4,nt,0.8,20.8,nt
Cc1ccccc1NC(=O)N1CCCC(c2nc(-c3ccc(C(C)C)cc3)no2)C1 (centres undefined),19.2,0.8,29.3,0.3,69.6*,-27.8
COC(=O)CCC(NC(=O)OCc1ccccc1)C(=O)NC(CC(C)C)C(=O)OC (centres undefined),35.8,0.6,-19.1,0.3,68.0*,19.5
